Hits are enriched below; roughly 3.7% of the tested compounds scored in any of these assays.
PTHR1 ag – qHTS for PTHR1 Agonists: Primary Screen; 410,000 tested, 0.075% active; AID 743266, 2014; HEK293 GP2 PTHR1 cells, GloSensor cAMP luminescence, 1 h; Parathyroid hormone/parathyroid hormone-related peptide receptor (Homo sapiens), Q03431; Potency, µM (top dose mostly 115 µM), inactives show top-dose activation, most hits filed as activators; note: potency is the fitted concentration of half-maximal effect; nearly all actives have a fitted effect of over 55% in size
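HEK-293-derived GP2 cells expressing PTHR1 and a GloSensor cAMP reporter, 3,000/well, plated overnight, given luciferin plus IBMX (each 0.5 mM as added) for 1 h at 37 °C, then compound for 1 h at 37 °C. Luminescence was read after 15 min at room temperature.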
D3 ag – qHTS of D3 Dopamine Receptor Agonist: qHTS; D3R DiscoveRx beta-arrestin cells, luminescence, 90 min; max activation, %; 410,000 tested, 0.58% active; AID 652048, 2013; in the data active = max activation above about 30%; note: 0% is about no effect
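Agonist-mode cell screen: cells plated at 1500/well and incubated overnight at 37 °C, then exposed to library compounds for 90 min at 37 °C. Detection reagent was added for 30–60 min at room temperature, and luminescence was read.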
DRD3 antagonist – qHTS of D3 Dopamine Receptor Antagonist: qHTS | 360,000 tested, 2.5% active | D3R cells, DiscoveRx beta-arrestin luminescence, antagonist mode; hits give low values | D(3) dopamine receptor (Homo sapiens), P35462 | max response, negative = inhibition, %; in the data active = max response below about -50%; inconclusive = no clear call, values can overlap the other calls; note: % is set by controls: 0 for no effect and ±100 for the full control effect
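Cells expressing the human receptor were seeded at 1500 cells/well, incubated overnight at 37 degrees C in 5% CO2, then exposed to library compounds with dopamine controls for 90 minutes at 37 degrees C before luminescent detection.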
RGS4 inh – Inhibitors of Regulator of G Protein Signaling (RGS) 4: qHTS. Potency, µM (highest dose often 114 µM), without a hit: at the highest dose activity change, negative = inhibition, hits mostly inhibitors. 390,000 tested, 0.039% active. Regulator of G-protein signaling 4 (Homo sapiens), P49798. AID 504845, 2011. Transcreener GDP fluorescence polarization, RGS4-accelerated GTP hydrolysis; note: potency is the fitted concentration of half-maximal effect; % is set by controls: 0 for no effect and ±100 for the full control effect; nearly all actives have a fitted effect of over 75% in size
Target sequence (P49798 whole entry, looked up): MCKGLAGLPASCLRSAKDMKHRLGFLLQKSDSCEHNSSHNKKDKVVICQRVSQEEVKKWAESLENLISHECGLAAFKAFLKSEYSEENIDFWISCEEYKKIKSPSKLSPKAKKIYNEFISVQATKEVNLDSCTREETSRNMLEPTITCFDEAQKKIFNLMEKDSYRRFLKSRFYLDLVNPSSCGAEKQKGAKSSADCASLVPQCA
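MLSMR compounds (23 nl, pin-transferred) preincubated 10 min at room temperature with a 500nM (2x) first reagent, then RGS4 at 900nM (2x) plus Transcreener GDP mix added; fluorescence polarization (620/688 nm) read before and after 90 min at 30 °C.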
B2AR arrestin – qHTS assay of beta-arrestin-biased ligands of beta2-adrenergic receptor | beta-arrestin recruitment to beta2AR, cell-based reporter | 330,000 tested, 0.02% active | AID 492947, 2010 | Potency, µM (titrated, usually from 46.1 µM), without a hit: at the top dose activation, most hits filed as activators;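 note: potency is the fitted concentration of half-maximal effect; 0% = DMSO controls and full agonism = EC100 isoproterenol or metaproterenol; nearly all actives have a fitted effect of over 65% in size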
BRCA1 expr up – qHTS Assay to Identify Small Molecule Activators of BRCA1 Expression. 380,000 tested, 1.1% active. Potency, µM (highest dose often 46.1 µM), without a hit: at the top dose activation, usual class: activators. AID 624202, 2012. MCF7-BRCA1-FFLuc reporter, luminescence, 48 h; response scale: scaled: vehicle 0%, 10 µM genistein 100%; note: potency is the fitted concentration of half-maximal effect; nearly all actives have a fitted effect of over 80% in size
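Cells: MCF7-BRCA1-FFLuc, 2000/well. Exposure: 48 h, 37 °C, 5% CO2. Read: luminescence, 15 min post-substrate. Controls: genistein 10 microM (maximal activation), DMSO (neutral).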
Active calls of the source: *; i = inactive; ? = inconclusive; . = not tested or not shown; [ ] = another dose, or the depositor's remark. Unless noted, calls come from the whole dose curve; as a rule, active = well fitted curve in the direction sought with a large enough effect; inconclusive = small, poorly fitted or top-dose-only effect, or another doubt; inactive = no such curve, though single readings can be large; an effect the other way counts as inactive or inconclusive.

SMILES	PTHR1 ag	D3 ag	DRD3 antagonist	RGS4 inh	B2AR arrestin	BRCA1 expr up
COc1ccc(/C=N/NC(=O)c2cc3c(ccc4ccccc43)o2)cc1OC	-7.5%	0.9	2.6	?	-0.1%	2.5%
CN(C)c1ccc(C=NNC(=S)Nc2ccc(F)cc2)cc1	-27.9%	3.8	-4.9	-16.8%	.	3.98µM*
CCOc1cccc(/C(O)=C2/C(=O)C(=O)N(CCOC)C2c2ccco2)c1 (stereo not drawn)	i	-1.0	-55.0*	-25.1%	-0.1%	16.2%
Nn1c(-c2cccc(Br)c2)n[nH]c1=S	?	-14.5	-84.8*	-46.5%	-0.5%	0.0%
Cc1cc(C)c(OCC(=O)N(Cc2ccc(N(C)C)cc2)Cc2ccco2)c(C)c1	-44.4%	4.7	.	11.1%	.	.
COc1ccc(-c2nc(-c3ccccc3)nc(N3CCN(C)CC3)c2C#N)cc1	i	-11.7	-85.3*	-13.0%	-0.8%	0.1%
Nc1nnn(CC(=O)N/N=C/C=C/c2ccccc2)n1	i	0.9	8.0	-15.9%	-0.2%	-2.4%
CC1CCN(CCCCOc2ccccc2F)CC1	i	-16.5	-81.9*	-49.9%[56.9 µM]	0.4%	10.5%
O=C(Nc1ccccc1C(=O)O)c1ccc(NC(=O)c2ccc(Br)o2)cc1	-14.8%[57.5 µM]	114.7*	43.8	2.7%	0.5%	39.3%
CC1CCN(CCOc2ccc(Cl)c(Cl)c2)CC1	-8.5%	1.0	-51.3*	4.9%	1.5%	14.1%
CCSc1ccc2c(c1)N(CCCN1CCN(C)CC1)c1ccccc1S2	1.0%	-84.5	-86.8*	14.7%	0.0%	2.6%
Cc1noc(C)c1C(=O)OC(C)C(=O)c1c[nH]c2ccccc12 (stereo not drawn)	-12.9%	5.9	5.4	.	.	-2.2%
CCC(C)NS(=O)(=O)c1ccc(NC(=O)CNCc2cccs2)cc1 (stereo not drawn)	i	-2.4	0.0	-3.2%[56.9 µM]	.	6.6%
O=C(N/N=C/c1ccc(OCc2ccccc2)cc1)c1cc[n+](Cc2ccccc2)cc1	i	-3.1	-59.3*	-20.0%	-0.4%	3.55µM*
CN(Cc1ccccc1)Cc1c[nH]c2ccccc12	-9.6%	0.9	-82.0*	-31.5%	0.1%	-53.1%
O=C(O)CCC(C(=O)O)n1c(O)c(C2=c3ccccc3=NC2=O)sc1=S (stereo not drawn)	i	-9.4	-102.8*	-41.3%	-0.1%	-5.1%
COc1cccc(CNCCc2c[nH]c3ccccc23)c1OCc1ccccc1	-26.5%	-11.7	2.7	-25.1%	-0.2%	-90.6%
O=C(Cn1cc(COc2ccc(Br)cc2)nn1)c1ccc(O)cc1	-10.7%	-8.7	15.9	15.9%	.	-5.4%
Cc1ccc(OC(C)C(=O)N2CCN(CCc3ccncc3)CC2)cc1C (stereo not drawn)	i	-3.2	.	23.7%	.	-0.3%
Cn1c(Cc2csc(N)n2)nnc1SCC(=O)NC1CCCCC1	i	8.6	-57.4*	10.8%	0.1%	3.8%
COc1ccc(C(=O)NNC(=O)CSc2nnc(-c3ccc(O)cc3)n2C)cc1	-13.6%	-1.5	4.9	-23.3%	-0.1%	10.6%
Cc1c(Cl)c(C(=O)NNC(=S)Nc2ccccc2)nn1C	-2.2%	2.3	11.4	-50.1%	-0.2%	28.4%
Cn1ccsc1=NC(=O)c1cccc(OC(F)F)c1	-18.5%	-5.3	-6.2	-5.7%[56.9 µM]	0.3%	8.91µM*
OC1CC2CCC(C1)N2CCCN1c2ccccc2Sc2ccc(Cl)cc21 (stereo not drawn)	-16.4%	-15.8	-101.8*	0.3%	.	-83.3%

Screens as filed in PubChem BioAssay.
